ELG1 repair inh: inhibitors of ELG1-dependent DNA repair in HEK293T cells; HEK293T ELG1-luciferase reporter, luminescence, 16 h; DNA damage induced by 5-fluorouridine; Potency, µM (series often up to 46.1 µM), hits mostly inhibitors; 330,000 compounds, 2.3% hits; AID 504467; further: nearly all actives have a fitted effect of over 55% in size
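Reporter activity after DNA damage by 5-fluorouridine is monitored. Compound-treated cells incubate 16 hr at 37 °C, then ONE-Glo is added for 30 min before luminescence reading.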
ELG1 genotox: inducers of genotoxicity in HEK293T ELG1-luciferase cells; HEK293T ELG1-luciferase reporter, luminescence, 16 h; 330,000 compounds, 1.3% hits; Potency, µM (doses to about 46 µM), actives largely listed as activators; AID 504466; further: nearly all actives have a fitted effect of over 60% in size
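After overnight (16 hr) compound treatment at 37 °C, ELG1-luciferase HEK293T cells were lysed with ONE-Glo; luminescence quantified 30 min later at room temperature.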
Rab9 promoter act: activates the Rab9 promoter. Huh7 Rab9 promoter-luciferase reporter, luminescence, 24 h. Potency, µM (doses to about 9.22 µM), usual class: activators. 320,000 compounds, 2.8% hits. AID 485297; further: nearly all actives have a fitted effect of over 60% in size
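Rab9 promoter-driven luciferase in stably transfected Huh7 cells; 1500 cells/well rested 2 h, exposed to compound in DMSO for 24 h at 37 °C, 5% CO2. Luminescence read 10 min after adding luciferase reagent at ambient temperature.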
NPC1 promoter act: NPC1 promoter activation | Huh7 NPC1 promoter luciferase reporter, 24 h | Potency, µM (doses to about 9.22 µM), most hits filed as activators | 320,000 compounds, 2.4% hits | AID 485313; further: nearly all actives have a fitted effect of over 60% in size
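Huh7 cells stably carrying NPC1 promoter–luciferase, plated in Opti-MEM with 10% FBS for 2 h, were exposed to compound in DMSO for 24 h at 37 °C; luciferase reagent was added for 10 min and luminescence read.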
SMN2 splice up: enhancers of SMN2 splice variant expression; HEK293 SMN2-luciferase splicing reporter, luminescence, 30-36 h; Potency, µM (highest dose often 46.1 µM), hits mostly activators; 210,000 compounds, 2.8% hits; further: nearly all actives have a fitted effect of over 55% in size
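HEK293 cells carry an SMN2 minigene-luciferase reporter in which exon 7 inclusion puts luciferase in frame. Cells were seeded at 2000 cells/well, attached for 10-12 hours, then exposed to compounds for 30-36 hours at 37C before ONE-Glo luminescence.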
FLuc counter: firefly luciferase modulation, counter-screen for miR-21 project; P08659; purified FLuc, Km substrates, luminescence inhibition; Potency, µM (series often up to 57.5 µM), usual class: inhibitors; 360,000 compounds, 6.9% hits; AID 588342; further: nearly all actives have a fitted effect of over 55% in size
Target sequence (P08659 whole entry, looked up): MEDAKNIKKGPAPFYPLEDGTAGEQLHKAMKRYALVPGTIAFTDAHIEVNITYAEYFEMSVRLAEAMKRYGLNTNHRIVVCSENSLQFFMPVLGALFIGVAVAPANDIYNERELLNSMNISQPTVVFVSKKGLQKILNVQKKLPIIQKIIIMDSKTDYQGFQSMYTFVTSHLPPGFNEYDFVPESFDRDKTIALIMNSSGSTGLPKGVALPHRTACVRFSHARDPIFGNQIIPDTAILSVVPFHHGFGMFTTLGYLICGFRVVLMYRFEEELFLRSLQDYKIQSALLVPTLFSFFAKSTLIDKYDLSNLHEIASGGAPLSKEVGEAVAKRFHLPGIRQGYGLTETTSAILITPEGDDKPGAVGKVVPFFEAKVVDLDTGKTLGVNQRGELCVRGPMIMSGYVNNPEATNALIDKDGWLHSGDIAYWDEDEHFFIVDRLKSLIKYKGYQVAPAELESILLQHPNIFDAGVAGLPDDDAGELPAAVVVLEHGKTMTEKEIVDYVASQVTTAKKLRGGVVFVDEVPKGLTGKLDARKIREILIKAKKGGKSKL
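Purified P. pyralis luciferase, 10 nM final, with Km-level 10 uM D-luciferin and 10 uM ATP in 50 mM Tris acetate pH 7.5, 10 mM Mg acetate, 0.01% Tween-20, 0.05% BSA; 6-point qHTS titration about 60 µM downward; luminescence read.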
Each line names hits and unclear results; the compound was inactive in the other large screens. The list is not random: actives were taken first. Their share in the collection is about 9.2%. The call rests on the fitted dose curve; in most records, active means well fitted curve in the direction sought with a large enough effect; inconclusive means small, poorly fitted or top-dose-only effect, or another doubt; inactive means no such curve, though single readings can be large; an effect the other way counts as inactive or inconclusive.

COc1ccc(-n2cccc2C=O)cc1	none
Cc1oc(/N=C/c2ccccc2O)c(C#N)c1C	none
CCn1c(=O)cc(OCC(=O)Nc2cccnc2)c2ccccc21	ELG1 repair inh inconclusive
CCCCN(C)CC(O)Cn1cc(/C=C/C(=O)c2ccc(OCC)cc2)c2ccccc21 (centres undefined)	FLuc counter 17µM
Fc1ccccc1NC(=S)NCCc1cccc(Cl)c1	ELG1 repair inh inconclusive, Rab9 promoter act inconclusive, NPC1 promoter act inconclusive, FLuc counter 24µM (no result: SMN2 splice up)
Cc1cc(C)cc(C(=O)OCC(=O)N2CCCC2)c1	ELG1 repair inh inconclusive (no result: SMN2 splice up)
COc1ccc(-c2nnn(Cc3ccccc3)n2)cc1	ELG1 repair inh inconclusive, ELG1 genotox inconclusive, Rab9 promoter act 3.2µM, NPC1 promoter act inconclusive, FLuc counter 21µM (no result: SMN2 splice up)
COc1ccc(C(=O)Nc2ccc(C(=O)NCCc3ccccc3)cc2)cc1	none (no result: SMN2 splice up)
CC(C)(C)c1ccc(C(=O)c2c[nH]c(C(=O)O)c2)cc1	ELG1 repair inh inconclusive, Rab9 promoter act inconclusive, NPC1 promoter act inconclusive, SMN2 splice up 12.6µM, FLuc counter 2.13µM
O=C(c1cc(=O)[nH]c2ccccc12)N1CCN(S(=O)(=O)c2ccc3ccccc3c2)CC1	ELG1 repair inh inconclusive
Cc1cc(NC(=O)Nc2cccc(Cl)c2)n(-c2ccccc2)n1	none (no result: SMN2 splice up)
COc1cc(OC)c2c(C)c(CC(=O)N3CCCCC3)c(=O)oc2c1	none (no result: ELG1 repair inh, ELG1 genotox, Rab9 promoter act, NPC1 promoter act)
CCc1ccc(NC(=O)Nc2cnccn2)cc1	ELG1 repair inh inconclusive, ELG1 genotox inconclusive, Rab9 promoter act 3.55µM, NPC1 promoter act inconclusive, FLuc counter 10.7µM (no result: SMN2 splice up)
Cc1c(CC(=O)NCC(=O)O)c(=O)oc2cc3oc4c(c3cc12)CCCC4	FLuc counter 15.1µM (no result: SMN2 splice up)
COc1cc(C(C)=O)ccc1COc1ccc(C(=O)OC(C)C(=O)NC(N)=O)cc1OC (centres undefined)	ELG1 repair inh inconclusive
Cc1ccc(C(=O)Oc2cccc(-n3cnnn3)c2)cc1	ELG1 repair inh inconclusive, ELG1 genotox inconclusive, FLuc counter inconclusive
Cc1ccc(C(=O)Oc2ccc3c(c2)ncn3C)cc1	ELG1 repair inh inconclusive, FLuc counter 3µM (no result: SMN2 splice up)
CCCCn1c(C)cc2c(c1=O)C1O[C@](c3ccc(OC)cc3)(Cc3cc(OC)c(OC)cc31)O2	FLuc counter inconclusive (no result: ELG1 repair inh, ELG1 genotox, SMN2 splice up)
COc1ccc(C2=NCN(c3ccc(C)cc3)C(=S)N2)cc1	ELG1 repair inh inconclusive, ELG1 genotox 16µM, Rab9 promoter act 2.8µM, NPC1 promoter act inconclusive, SMN2 splice up inconclusive, FLuc counter 12µM
O=C(CSc1nnc(Cc2cccs2)n1CCc1ccccc1)N1CCCc2ccccc21	ELG1 repair inh 21µM
O=C(NCc1ccccc1Cl)c1ccccc1Oc1ccccc1	none
COc1cc(SC)ccc1C(=O)NNC(=O)c1cc(C)oc1C	ELG1 repair inh inconclusive, ELG1 genotox inconclusive, Rab9 promoter act 1.3µM, NPC1 promoter act 3.2µM, FLuc counter 1.9µM (no result: SMN2 splice up)
O=S1(=O)CCN(Cc2ccccn2)CC1	none
COc1cc(/C=C(\C#N)c2nc3ccc(C)cc3[nH]2)c([N+](=O)[O-])cc1OC	ELG1 repair inh inconclusive
Cc1ccc(-c2nc3sc(CCNC(=O)c4ccco4)c(C)n3n2)cc1	FLuc counter 13µM (no result: ELG1 repair inh, ELG1 genotox, Rab9 promoter act, NPC1 promoter act, SMN2 splice up)
Cc1ccc(/C=C2/NC(=O)N(c3ccccc3)C2=O)o1	ELG1 repair inh inconclusive, ELG1 genotox inconclusive, Rab9 promoter act inconclusive, FLuc counter inconclusive
COc1ccc(-c2oc3ncn4nc(-c5ccccc5C)nc4c3c2-c2ccc(OC)cc2)cc1	none (no result: ELG1 repair inh, ELG1 genotox, Rab9 promoter act, NPC1 promoter act)
Cn1c(C(=O)Nc2ccccc2)cc2sccc21	ELG1 repair inh inconclusive, ELG1 genotox inconclusive, Rab9 promoter act inconclusive, NPC1 promoter act inconclusive, SMN2 splice up inconclusive, FLuc counter 13µM
COc1ccc2c(c1)CCc1c(-c3noc4c3CCc3cc(OC)ccc3-4)noc1-2	none (no result: ELG1 repair inh, ELG1 genotox, Rab9 promoter act, NPC1 promoter act, FLuc counter)
Nc1[nH]ncc1N=Nc1ccc(Cl)cc1	ELG1 repair inh inconclusive, ELG1 genotox 18µM, Rab9 promoter act inconclusive, FLuc counter 13µM
O=C(CSc1nnc(-c2n[nH]c3ccccc23)n1-c1ccccc1)Nc1ccccc1Cl	ELG1 repair inh 23µM
Cc1ccc2cc(NC(=O)Cc3ccccc3)ccc2n1	ELG1 repair inh inconclusive, ELG1 genotox inconclusive, Rab9 promoter act 2µM, NPC1 promoter act 1.4µM, FLuc counter 3.4µM (no result: SMN2 splice up)
CCC(=O)Nc1c(-c2ccc3ccccc3c2)nc2ccccn12	ELG1 repair inh inconclusive, Rab9 promoter act inconclusive, FLuc counter 3.79µM (no result: SMN2 splice up)
COCCNC(=O)c1ccc2c(c1)nc(C)n2-c1cccc(Cl)c1	none (no result: SMN2 splice up)
O=C(CSc1ccccc1F)NCC(c1cccs1)N1CCOCC1 (centres undefined)	none (no result: Rab9 promoter act, NPC1 promoter act, SMN2 splice up, FLuc counter)
Cc1noc(C)c1C(=O)Nc1nc2ccc(Cl)cc2s1	ELG1 repair inh inconclusive, ELG1 genotox inconclusive, Rab9 promoter act inconclusive, NPC1 promoter act inconclusive, FLuc counter 2.4µM (no result: SMN2 splice up)
CCOc1ccccc1NC(=O)CSc1n[nH]c(N)n1	none (no result: SMN2 splice up)
O=C(c1cc(-c2ccccc2O)on1)N1CCc2ccccc2C1	ELG1 repair inh inconclusive, FLuc counter inconclusive

Compound activity: PubChem, National Center for Advancing Translational Sciences (NCATS)
